FAS-TE inh = FAS thioesterase domain inhibitors, primary screen, biochemical, fluorescence intensity, uHTS. inhibition, % at 15 µM. 0.67% of 360,000 active. recombinant FAS-TE, OMFH fluorogenic substrate, fluorescence endpoint. AID 602261, 2012. Fatty acid synthase (Homo sapiens), P49327;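 active = compounds whose normalised, plate-corrected inhibition of enzyme fluorescence in the single-dose primary screen is 50% or more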;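 also: 0% = DMSO with enzyme and 100% = substrate without enzyme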
aDG glyco up = activators of alpha-DG glycosylation, primary screen, uHTS, Pro5-aDG cells, AlphaScreen. alpha-DG glycosylation AlphaScreen (IIH6); 0% Pro5, 100% B10-LARGE cell signal. activation, % at 10 µM. 0.22% of 360,000 active. AID 624168, 2012;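 active = activation of at least 8% versus controls, or a plate z-score of at least 8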;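 also: Pro5 are CHO cells carrying HIG-tagged alpha-DG that lacks glycosylation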
ADAM10 inh = human ADAM10 inhibitors, primary screen, biochemical, QFRET, HTS | Disintegrin and metalloproteinase domain-containing protein 10 (Homo sapiens), O14672 | recombinant ADAM10, EDANS/DABCYL FRET peptide cleavage, 3 h | inhibition, % at 7 µM | 0.62% of 370,000 active;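 active = inhibition above a per-campaign cutoff equal to the mean of compounds falling between control-based bounds plus 3 SD, cut at about 20% in these data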;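 also: 0% = DMSO wells while the 100% control is not disclosed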
Target sequence (O14672 214-748 limits assumed): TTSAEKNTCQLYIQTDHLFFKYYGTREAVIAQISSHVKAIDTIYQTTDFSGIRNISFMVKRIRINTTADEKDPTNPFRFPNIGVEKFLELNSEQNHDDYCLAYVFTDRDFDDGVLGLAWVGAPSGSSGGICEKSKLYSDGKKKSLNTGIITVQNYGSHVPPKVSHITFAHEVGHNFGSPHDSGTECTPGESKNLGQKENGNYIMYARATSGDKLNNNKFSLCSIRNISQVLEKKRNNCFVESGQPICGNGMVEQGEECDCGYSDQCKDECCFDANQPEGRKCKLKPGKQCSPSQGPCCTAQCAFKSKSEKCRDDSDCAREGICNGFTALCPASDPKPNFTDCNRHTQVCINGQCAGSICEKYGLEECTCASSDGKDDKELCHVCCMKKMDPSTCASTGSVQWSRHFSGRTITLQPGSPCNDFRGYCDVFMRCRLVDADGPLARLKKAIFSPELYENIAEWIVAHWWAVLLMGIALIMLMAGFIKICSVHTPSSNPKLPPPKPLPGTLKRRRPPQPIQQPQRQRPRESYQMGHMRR
GRIN3A LBD mod = binders of NR3A ligand-binding domain, primary screen, biophysical, differential scanning fluorimetry, uHTS; Glutamate receptor ionotropic, NMDA 3A (GRIN3A) ligand-binding domain; NR3A LBD differential scanning fluorimetry, Tm shift; 0% = protein alone, 100% = glycine-bound protein; Tm shift relative to glycine control, % at 25 µM; 2.5% of 340,000 active; AID 1259313, 2017;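 active = melting temperature shift of at least 10% of the positive control shift, at one fixed dose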
ADAM17 inh = ADAM17 inhibitors, primary screen, biochemical, QFRET | AID 720648, 2013 | 0.83% of 370,000 active | inhibition, % at 6.95 µM | Disintegrin and metalloproteinase domain-containing protein 17 (Homo sapiens), P78536 | recombinant ADAM17, EDANS/DABCYL FRET peptide cleavage;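 active = inhibition above the mean of compounds lying between control limits plus 3 SD, set per campaign, cut at about 8.5% in these data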;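 also: 0% = DMSO-only wells as the low control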
ADAM10 confirm = human ADAM10 inhibitors, confirmation, biochemical, QFRET, triplicate; AID 743208, 2013; shares compounds with ADAM10 inh; ADAM10 QFRET peptide cleavage, EDANS fluorescence; inhibition, % at 6.95 µM; 1% of 2,100 active;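 active = inhibition above about 20% chosen separately for each screening run, limit read from the data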;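 also: 0% = DMSO wells and 100% = marimastat wells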
ADAM17 counter = ADAM17 inhibitors, counter-screen for ADAM10 exosite inhibitor project, biochemical, QFRET, high throughput; inhibition, % at 6.95 µM; shares compounds with ADAM10 inh; 0.5% of 2,100 active; ADAM17 QFRET peptide cleavage, EDANS fluorescence; AID 743214, 2013;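 active = mean triplicate inhibition above the solvent-only control wells' mean plus 3 SD, cut at about 12% in these data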;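 also: 0% = DMSO wells and 100% = marimastat wells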
Numbers without * were called inactive; . = no result given. Rows were chosen to be rich in hits. Some 4% of all compounds tested hit in one or more screens of this group.

SMILES | FAS-TE inh | aDG glyco up | ADAM10 inh | GRIN3A LBD mod | ADAM17 inh | ADAM10 confirm | ADAM17 counter
Cc1ccc(C(=O)n2nnc3ccccc32)cc1[N+](=O)[O-] | 33.4 | 0.0 | 10.3 | 0.4 | -0.7 | . | .
COc1cccc(NC(=O)COC(=O)CCCc2c[nH]c3ccccc23)c1 | 18.6 | -0.3 | 13.4 | 3.8 | 5.2 | . | .
CCCCOc1cccc(C(=O)Nc2ccc(S(=O)(=O)Nc3nnc(CC)s3)cc2)c1 | 22.5 | 0.1 | 21.3* | -1.3 | 1.3 | 0.8 | 0.3
COc1cc(OC)cc(C(=O)N[C@H](C(=O)OCC(=O)Nc2ccc(C(C)C)cc2)C(C)C)c1 | 23.6 | 0.4 | 20.6* | -2.5 | 4.1 | 7.4 | 1.9
CN(CC(=O)Nc1cc(Cl)cc(Cl)c1)Cc1cccs1 | 23.8 | -0.1 | 22.3* | -7.1 | 0.9 | 7.5 | 2.4
O=C(CSc1nc2ccccc2[nH]1)Nc1ccc2c(c1)CCC2 | -4.4 | 0.0 | 20.2* | -7.1 | -4.1 | 1.6 | -0.1
CC(C)(C)c1ccc(C(=O)Nc2cc(Cl)c(Cl)cc2C(=O)O)cc1 | . | . | 20.2* | . | 2.1 | 2.6 | 0.3
Fc1cccc(-c2c(-c3ccccc3)ncc3cc(F)ccc23)c1 | 22.0 | 0.0 | -5.9 | 1.1 | -0.1 | . | .
CCn1nc(C(=O)OC(C(=O)c2c[nH]c3ccccc23)c2ccccc2)c2ccccc2c1=O (stereo not given) | 21.3 | 0.1 | 24.1* | 19.6* | 6.8 | 11.1 | 4.7
NS(=O)(=O)c1ccc(-n2nc(C(=O)O)cc2-c2ccc(Cl)cc2)cc1 | -4.6 | 0.4 | 2.8 | -0.5 | -3.9 | . | .
CCn1c(O)c(/C=C/C=C/C=Nc2ccccc2)sc1=S | -2.7 | -0.2 | -3.4 | -1.0 | -3.6 | . | .
Cc1ccc(Sc2ncccc2COC(=O)Nc2ccccc2)cc1 | 19.7 | 1.0 | 21.8* | -5.6 | 7.7 | 6.2 | 2.5
Cc1cc(C)cc(-n2c(C)cc(/C=C3\C(=N)N4N=C(CC(C)C)SC4=NC3=O)c2C)c1 | 33.5 | 0.0 | 1.8 | -4.8 | -3.6 | . | .
C=CCc1cccc(CNc2nc3ccccc3n2CC)c1O | 16.5 | 1.5 | 20.0* | 3.3 | 5.4 | 3.2 | 1.1
O=C(Nc1cc(C(F)(F)F)ccc1N1CCOCC1)c1cccs1 | 14.8 | 0.0 | 8.1 | 2.4 | 1.7 | . | .
COc1cnn(-c2ccc(C)cc2)c(=O)c1SCc1ccccc1 | 0.8 | -0.1 | 6.1 | -1.0 | -1.6 | . | .
N#CCC(=O)Nc1ccc(C(=O)NCCC(c2ccccc2)c2ccccc2)cc1 | 10.6 | 0.0 | 6.9 | -2.0 | 5.5 | . | .
Cc1cc(C)c(Nc2n[nH]c(=S)s2)cc1C | -8.1 | -0.1 | 2.2 | . | -1.4 | . | .
Cc1cc(S(=O)(=O)Nc2ccc(N3CCOCC3)cc2)ccc1Br | 10.5 | 0.0 | 5.6 | -0.9 | 2.1 | . | .
COC(=O)[C@]12C[C@H](CC(=O)N3CCC(c4ccccc4)CC3)C(=O)N(Cc3ccccc3)C1=C[C@H](COCc1ccccc1)O[C@@H]2C | . | . | 23.9* | . | 8.1 | 4.7 | 1.3
COc1cccc(CN2C(=O)[C@H]3Cc4c([nH]c5ccccc45)C(C)(C)N3C2=O)c1 | 23.3 | 0.5 | 20.6* | -0.8 | 5.5 | 3.1 | 1.5
N#Cc1c(N)[nH]c2ccc(Sc3ccccc3)cc12 | 31.7 | -0.2 | 25.5* | 108.6* | 0.8 | 2.9 | 2.0
CCCCN(C(=O)c1ccccc1Br)C(c1ccc(OC)cc1)c1nc2ccccc2[nH]1 (stereo not given) | 13.1 | -0.2 | 21.4* | . | 7.2 | 2.8 | 0.7

Screening data (PubChem)
